Measured values taken from the supplement of paper PMC9925115.

Test system: FLX1 + dox-induced PRKAR1A G325D
Experiment: difference in log2 fold change of viability vs plate median (dox-induced PRKAR1A G325D minus uninduced); higher = compound less effective when PKA is inhibited
Details: concentration: not stated (2 or 5 uM); 5 days
Description: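 For each plate a log2 fold change vs the plate median was derived, and the values without dox were subtracted from those with dox, averaged over three biological replicates.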

| SMILES | difference in log2 fold change of viability |
| --- | --- |
| CS(=O)(=O)CCNCc1ccc(-c2ccc3ncnc(Nc4ccc(OCc5cccc(F)c5)c(Cl)c4)c3c2)o1 | 0.519 |
| CCS(=O)(=O)c1cccc(-c2cc(C(=O)NC3CCN(C)CC3)c(C)c3[nH]c4ncc(C)cc4c23)c1 | -0.102 |
| N#CCNC(=O)c1ccc(-c2ccnc(Nc3ccc(N4CCOCC4)cc3)n2)cc1 [Momelotinib (CYT387)] | 0.708 |
| COc1ccc(-c2cc3c(C)nc(N)nc3n([C@H]3CC[C@H](OCCO)CC3)c2=O)cn1 | 0.605 |
| CCCS(=O)(=O)Nc1ccc(F)c(C(=O)c2c[nH]c3ncc(-c4ccc(Cl)cc4)cc23)c1F [Vemurafenib (PLX4032, RG7204)] | 0.336 |
| Cc1cc2c(F)c(Oc3ncnn4cc(OC[C@@H](C)O)c(C)c34)ccc2[nH]1 | 0.515 |
| C=CC(=O)Nc1ccc2ncnc(Nc3cccc(Br)c3)c2c1 | -0.936 |
| C=CC(=O)Nc1ccc2ncnc(Nc3ccc(OCc4cccc(F)c4)c(Cl)c3)c2c1 | -0.53 |
| Oc1ccc(Nc2nc(-c3ccc(Cl)cc3)cs2)cc1 | -0.56 |
| COc1cc2ncnc(Nc3ccc(F)c(Cl)c3)c2cc1OCCCN1CCOCC1 [Gefitinib (ZD1839)] | -0.198 |
| C#Cc1cccc(Nc2ncnc3cc(OC)c(OCCCCCCC(=O)NO)cc23)c1 | -0.131 |
| COc1cc(Nc2c(C#N)cnc3cc(OCCCN4CCN(C)CC4)c(OC)cc23)c(Cl)cc1Cl [Bosutinib (SKI-606)] | -0.235 |
| Nc1nc(N)c(N=O)c(OCC2CCCCC2)n1 | -0.216 |
| CSc1cccc(Nc2ncc3cc(-c4c(Cl)cccc4Cl)c(=O)n(C)c3n2)c1 | -0.0582 |
| C[C@@H](N)[C@H]1CC[C@H](C(=O)Nc2ccncc2)CC1 | 0.511 |
| Cc1ccc(NC(=O)c2ccc(CN3CCN(C)CC3)cc2)cc1Nc1nc(-c2cccnc2)cs1 [Masitinib (AB1010)] | 0.682 |
| C[C@@]1(C(=O)Nc2ccc(F)nc2)CCCN1c1nc(Nc2cc(C3CC3)n[nH]2)c2cccn2n1 | -1.23 |
| CS(=O)(=O)N1CCN(Cc2cc3nc(-c4cccc5[nH]ncc45)nc(N4CCOCC4)c3s2)CC1 [Pictilisib (GDC-0941)] | -0.0931 |
| Cn1cc(-c2ccc3ncc(Cc4ccc5ncccc5c4)n3n2)cn1 | -0.0241 |
| N#CC(=C(/N)Sc1ccccc1N)/C(C#N)=C(\N)Sc1ccccc1N | 0.518 |

| SMILES | difference in log2 fold change of viability |
| --- | --- |
| COc1cc(F)c(F)c(Nc2ccc(I)cc2F)c1NS(=O)(=O)C1(C[C@H](O)CO)CC1 [Refametinib (RDEA119, Bay 86-9766)] | 0.183 |
| Cc1nc(Nc2n[nH]c3c2CN(C(=O)N[C@H](CN(C)C)c2ccccc2)C3(C)C)c2sccc2n1 | 0.871 |
| Clc1ccc(Nc2nnc(Cc3ccncc3)c3ccccc23)cc1 [Vatalanib (PTK787) 2HCl] | 0.168 |
| Cc1ccc(S(=O)(=O)/C=C/C#N)cc1 | -0.118 |
| CNC(=O)c1cc(Oc2ccc(NC(=O)Nc3cc(C(C)(C)C)nn3-c3ccc4ncccc4c3)c(F)c2)ccn1 [Rebastinib (DCC-2036)] | 0.37 |
| COc1ccc(CNC(=O)Nc2ncc([N+](=O)[O-])s2)cc1 | 0.288 |
| NC(=O)Nc1sc(-c2ccc(F)cc2)cc1C(N)=O | -0.89 |
| O=c1sn(-c2cccc3ccccc23)c(=O)n1Cc1ccccc1 [Tideglusib] | 1.01 |
| Cn1cc(C2=C(c3ccc(Cl)cc3Cl)C(=O)NC2=O)c2ccccc21 | 0.189 |
| Cc1cc(CS(=O)(=O)c2ccccc2)cc(OCc2ccc(CN3CCC[C@@H]3CO)cc2)c1 | 0.461 |
| CCn1c(N)c(C(=O)NC)c(=O)c2ccc(C#CC(C)(O)COC)nc21 (stereo not given) | 0.0292 |
| Oc1c2ccccc2c2c3c(cccc13)N=N2 | 0.149 |
| CC(C)(C)NS(=O)(=O)c1cncc(-c2cc(F)c3nc(N)nn3c2)c1 | -0.0394 |
| C=CC(=O)Nc1cccc(Oc2nc(Nc3ccc(N4CCN(C)CC4)cc3)ncc2Cl)c1 | -0.131 |
| Cn1c(Nc2ccc(C(F)(F)F)cc2)nc2cc(Oc3ccnc(-c4ncc(C(F)(F)F)[nH]4)c3)ccc21 | -0.588 |
| Cc1[nH]nc2ccc(-c3cncc(OC[C@@H](N)Cc4ccccc4)c3)cc12 | 0.18 |
| O=C(O)c1ccc(Nc2ncc3c(n2)-c2ccc(Cl)cc2C(c2c(F)cccc2F)=NC3)cc1 | -0.0396 |
| CNC(=O)Nc1ccc(-c2nc(N3CC4CCC(C3)O4)c3cnn(C4CCC5(CC4)OCCO5)c3n2)cc1 | 1.48 |
| COc1cccc2cc(-c3nc([C@H]4CC[C@H](C(=O)O)CC4)n4ncnc(N)c34)[nH]c12 | 0.812 |
| CCOc1cc(N2CCC(O)CC2)ccc1Nc1ncc2c(n1)N(C)c1ccccc1C(=O)N2C | 0.697 |
